molecular target: Solute carrier family 2, facilitated glucose transporter member 1 (Homo sapiens) (UniProt P11166); test: ST_JUDE_LEISH: Cytotoxicity at 2uM final concentration against transgenic Leishmania Mexicana promastigotes LmGLUT1 that are glucose transport deficient and complemented with the human glucose transporter GLUT1. Activity is measured by DNA content using SYBR green in vitro; format: functional
Sequence (P11166 whole entry): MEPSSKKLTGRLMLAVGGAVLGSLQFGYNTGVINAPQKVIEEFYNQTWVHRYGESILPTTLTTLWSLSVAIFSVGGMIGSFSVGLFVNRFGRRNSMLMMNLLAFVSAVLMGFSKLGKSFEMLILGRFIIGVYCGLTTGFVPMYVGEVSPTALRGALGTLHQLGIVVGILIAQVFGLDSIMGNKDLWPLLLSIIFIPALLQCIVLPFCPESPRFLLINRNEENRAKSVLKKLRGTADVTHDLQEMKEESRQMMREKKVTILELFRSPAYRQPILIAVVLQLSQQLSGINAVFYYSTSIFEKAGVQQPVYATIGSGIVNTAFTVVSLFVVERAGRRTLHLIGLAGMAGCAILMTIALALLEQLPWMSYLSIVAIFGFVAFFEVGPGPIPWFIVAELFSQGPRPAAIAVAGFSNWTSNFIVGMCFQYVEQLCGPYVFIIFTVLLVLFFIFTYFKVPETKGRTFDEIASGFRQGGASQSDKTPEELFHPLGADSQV

In order of rising inhibition:
1. C=CCc1c(C(=O)NCC23CC4CC(CC(C4)C2)C3)nc2ccccc2c1O  -2.74%
2. O=C(Nc1ccc(Br)cc1)c1cc(Br)ccc1NS(=O)(=O)c1cc(C(F)(F)F)cc(C(F)(F)F)c1  -2.23%
3. CC1CN(c2cnn(Cc3cccc(NC(=O)Nc4ccc(F)cc4[N+](=O)[O-])c3)c(=O)c2Cl)CC(C)N1 (stereo not given)  -2.05%
4. FC(F)(F)COc1ccc(CCNCCCCNCCc2ccc(OCC(F)(F)F)c3ccccc23)c2ccccc12  -0.09%
5. O=C(NCc1cc2c(cc1Cl)OCO2)c1ccc(CNC2CCN(Cc3ccccc3)CC2)cc1  0.15%
6. O=C(NC1CCN(CC2(c3ccccc3)CCCC2)CC1)c1n[nH]cc1Cl  0.19%
7. Cc1cc(N(C)CCCN2CCCCC2)nc(Nc2ccc(Cl)cc2)n1  0.51%
8. Cc1cc(Nc2ccc3c(c2)CCC3)n2ncnc2n1  0.63%
9. Cc1ccc(CNC(=O)[C@H](CCCN)Nc2nc(Nc3ccccc3)ncc2C)cc1  1.37%
10. COc1ccc(C(C(=O)NC2CCN(C[C@H](O)c3ccnc4ccc(OC)cc34)CC2)N2CCN(c3ccc(F)cc3)CC2)cc1 (stereo not given in full)  1.52%
11. COc1ccc(Cl)cc1-c1nc(C(=O)NCCN2CCCCC2)c(C)s1  1.59%
12. CS(=O)(=O)NCCCNCc1ccc(-c2ccc(-c3nc4cc(C(F)(F)F)ccc4[nH]3)s2)cc1  1.6%
13. CCCCCN1CCC(NS(=O)(=O)c2cccc(C(=O)Nc3ccc(C(F)(F)F)cc3)c2)C1 (stereo not given)  1.64%
14. CN1CCN(CCCN(Cc2cccc(-c3ccc(CNCc4ccc5c(c4)OCO5)cc3)c2)C(=O)Nc2ccccc2)CC1  1.77%
15. Nc1ccc(-c2ccc3ccnc(N)c3c2)cn1  1.94%
16. CC(C)(C)OC(=O)NCc1ccc(Nc2nnc(-c3ccc(OCC(=O)NCc4ccc(C(C)(C)C)cc4)c([N+](=O)[O-])c3)o2)cc1  2.12%
17. CCC1CCCCN1S(=O)(=O)c1ccc(NC(=O)c2cc(C)on2)cc1 (stereo not given)  2.22%
18. CC1(C)N=C(NC(=O)Nc2ccc([N+](=O)[O-])cc2)N=C(N)N1OCc1cccc2ccccc12  2.41%
19. COc1ccc(Cn2cncc2CN(CCC(C)C)C(=O)c2ccc(Cl)nc2Cl)cc1  2.52%
20. COCCCNc1nc2cc(OC)c(OC)cc2c2nc(-c3ccccc3)nn12  2.53%
21. Cc1nc(C)c(-c2ccc(Oc3cc(Cl)cc(Cl)c3)cc2)c(O)c1Cl  2.68%
22. COc1ccc2nccc([C@@H](O)CN3CCC(NCc4nc5cc(F)cc(F)c5[nH]4)CC3)c2c1  3.31%
23. COc1cc2c(cc1OC)CN(CCc1ccc(NC(=O)c3cc4cc(OC(F)(F)F)ccc4[nH]3)cc1)CC2  3.34%
24. COc1cc(NC(=O)/C=C/c2ccccc2OC(F)(F)F)cc(OCCN2CCN(CCN3CCOCC3)CC2)c1  3.4%
25. COc1ccc2nccc([C@@H](O)CN3CCC(NC[C@H](Cc4ccccc4)NC(=O)OC(C)(C)C)CC3)c2c1  3.73%
26. Cc1ccc(Nc2c3ccccc3nc3ccc(C)cc23)cc1  4.86%
27. CC(=O)Nc1ccc(CN2CCN(C(c3ccc(F)cc3)c3ccc(F)cc3)CC2)cc1  5.18%
28. O=C(Nc1ccc(Cl)cc1)c1ccc(CN2CCCN(Cc3ccc(F)cc3)CC2)cc1  5.91%
29. Cc1c(C)n(C2CCCC2)c2ncnc(OC3CCN(CC(=O)NCC4CC4)CC3)c12  7.05%
30. Cc1ccccc1OCC(=O)Nc1ccc(-c2nc3cc4ccccc4cc3[nH]2)cc1  7.32%
31. Cc1ccc(NC(=O)c2ccc(CN3CCCN(Cc4cccc(O)c4)CC3)cc2)cc1F  7.81%
32. CCCN(Cc1ccc(OCC)cc1)Cc1cc(=O)c2cc(Cl)ccc2[nH]1  8.02%
33. OC1CCCN(Cc2ccc(-c3ccc(-c4nc5ccccc5[nH]4)cc3)cc2)C1 (stereo not given)  8.52%
34. Cc1cc(N[C@@H](Cc2ccccc2)C(=O)NCc2cccs2)nc(NCCOc2ccccc2)n1  8.74%
35. CC(=O)Nc1nc(C(=O)Nc2ccc(-c3ccc(-c4nc5cccc(C)c5[nH]4)cc3)cc2)cs1  10.7%
36. CCn1cc(-c2nc(-c3cc(OC)cc(OC)c3)no2)c(=O)c2ccccc21  12.3%
37. CCCNCc1ccc(-c2ccc(CN(Cc3ccc4c(c3)OCO4)C(=O)[C@H]3CCCO3)cc2)nc1  13.6%
38. COc1ccc(Nc2nc(N3CCCC3)c3ccccc3n2)cc1  17.6%
39. COc1cc(F)c2ncc(Cl)c(CCN3CCC(NCc4cc5c(cn4)OCCO5)CC3)c2c1  28.4%
40. CN1CCN(c2cc3c(cc2Br)CCN3C(=O)Nc2ccc(-c3cnc4ccccc4c3)cc2)CC1  107%

From ChEMBL document CHEMBL3433997, “St. Jude Leishmania screening dataset” (2016)
